Laboratory results reported in PubChem BioAssay AID1159580 (chemical genetic matrix, 2015).
Out of some 5,500 compounds screened, about 2,000 (36%) were called active. Another 18% or so got no clear call; they are omitted. Cut-off read from the data, not from the text of the source: active = normalized growth mostly below about 0.91 (no sharp cut-off); inconclusive = no clear call, values can overlap the other calls; inactive = mostly above about 0.92. The list shows a part of the results.

Test: chemical genetic growth profiling, strain panel (AID 1159580);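 note: tested at 20 µM; growth read once vehicle control cultures reached saturation at 30 °C; 1 = growth at the plate median or of vehicle wells; lower values mean less growth of the strain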
Settings: growth OD

Measured: normalized growth

NCC1CCC(C(=O)O)CC1 (stereo not drawn)
inactive: S. cerevisiae deletion strains, locus YKL009W, strain mrt4, hits give low values 0.97 | S. cerevisiae deletion strains, locus YKL068W, hits give low values 0.984 | S. cerevisiae deletion strains, locus YKL085W, strain MDH1 (second series), hits give low values 0.985 | S. cerevisiae deletion strains, locus YKL085W, strain MDH1, hits give low values 0.985 | S. cerevisiae deletion strains, locus YKL160W, strain elf1, hits give low values 0.997 | S. cerevisiae deletion strains, locus YKL190W, strain CNB1, hits give low values 0.995 | S. cerevisiae deletion strains, locus YKR001C, strain vps1, hits give low values 1.01 | S. cerevisiae deletion strains, locus YKR026C, strain gcn3, hits give low values 0.993 | S. cerevisiae deletion strains, locus YKR091W, strain srl3, hits give low values 0.997 | S. cerevisiae deletion strains, locus YLL001W, strain dnm1, hits give low values 0.998 | S. cerevisiae deletion strains, locus YLL026W, hits give low values 0.996 | S. cerevisiae deletion strains, locus YLL041C, strain sdh2, hits give low values 0.996 | S. cerevisiae deletion strains, locus YLR027C, strain aat2, hits give low values 0.989 | S. cerevisiae deletion strains, locus YLR039C, strain RIC1, hits give low values 0.975 | S. cerevisiae deletion strains, locus YLR058C, strain SHM2, hits give low values 1 | S. cerevisiae deletion strains, locus YLR102C, strain apc9, hits give low values 0.989 | S. cerevisiae deletion strains, locus YLR113W, strain HOG1, hits give low values 1 | S. cerevisiae deletion strains, locus YLR221C, strain rsa3, hits give low values 0.984 | S. cerevisiae deletion strains, locus YLR258W, strain gsy2, hits give low values 0.999 | S. cerevisiae deletion strains, locus YLR262C, strain YPT6 (second series), hits give low values 0.984 | S. cerevisiae deletion strains, locus YLR262C, strain YPT6, hits give low values 0.953 | S. cerevisiae deletion strains, locus YLR268W, strain sec22, hits give low values 0.991 | S. cerevisiae deletion strains, locus YLR320W, strain mms22, hits give low values 0.992 | S. cerevisiae deletion strains, locus YLR330W, strain CHS5, hits give low values 0.991 | S. cerevisiae deletion strains, locus YLR342W, strain FKS1 (second series), hits give low values 0.986 | S. cerevisiae deletion strains, locus YLR342W, strain FKS1, hits give low values 0.998 | S. cerevisiae deletion strains, locus YLR357W, strain rsc2, hits give low values 0.996 | S. cerevisiae deletion strains, locus YLR370C, strain arc18, hits give low values 0.996 | S. cerevisiae deletion strains, locus YLR371W, strain rom2, hits give low values 1 | S. cerevisiae deletion strains, locus YLR384C, strain iki3, hits give low values 0.999 | S. cerevisiae deletion strains, locus YLR418C, strain cdc73, hits give low values 0.97 | S. cerevisiae deletion strains, locus YML016C, strain PPZ1, hits give low values 0.999 | S. cerevisiae deletion strains, locus YML032C, strain rad52, hits give low values 1.01 | S. cerevisiae deletion strains, locus YML120C, strain ndi1, hits give low values 0.974 | S. cerevisiae deletion strains, locus YML124C, strain tub3, hits give low values 0.998 | S. cerevisiae deletion strains, locus YMR058W, strain fet3, hits give low values 0.988 | S. cerevisiae deletion strains, locus YMR078C, strain ctf18, hits give low values 0.98 | S. cerevisiae deletion strains, locus YMR125W, strain sto1, hits give low values 0.999 | S. cerevisiae deletion strains, locus YMR129W, hits give low values 0.999 | S. cerevisiae deletion strains, locus YMR205C, strain PFK2, hits give low values 0.989 | S. cerevisiae deletion strains, locus YMR223W, strain ubp8, hits give low values 0.987 | S. cerevisiae deletion strains, locus YMR231W, strain pep5, hits give low values 0.999 | S. cerevisiae deletion strains, locus YMR307W, strain GAS1, hits give low values 1.01 | S. cerevisiae deletion strains, locus YNL067W, strain RPL9B, hits give low values 1.03 | S. cerevisiae deletion strains, locus YNL071W, strain lat1, hits give low values 0.989 | S. cerevisiae deletion strains, locus YNL153C, strain GIM3, hits give low values 1.06 | S. cerevisiae deletion strains, locus YNL183C, strain NPR1, hits give low values 0.946 | S. cerevisiae deletion strains, locus YNL209W, strain ssb2, hits give low values 1.02 | S. cerevisiae deletion strains, locus YNL233W, strain BNI4, hits give low values 1.03 | S. cerevisiae deletion strains, locus YNL248C, strain rpa49, hits give low values 0.988 | S. cerevisiae deletion strains, locus YNL250W, strain rad50, hits give low values 0.979 | S. cerevisiae deletion strains, locus YNL271C, strain bni1, hits give low values 0.978 | S. cerevisiae deletion strains, locus YNL298W, strain CLA4, hits give low values 0.987 | S. cerevisiae deletion strains, locus YNL307C, strain MCK1, hits give low values 0.999 | S. cerevisiae deletion strains, locus YNL322C, strain KRE1 (second series), hits give low values 0.992 | S. cerevisiae deletion strains, locus YNL322C, strain KRE1, hits give low values 0.991 | S. cerevisiae deletion strains, locus YNR049C, strain mso1, hits give low values 0.991 | S. cerevisiae deletion strains, locus YNR052C, strain pop2, hits give low values 0.985 | S. cerevisiae deletion strains, locus YOL006C, strain TOP1, hits give low values 1.1 | S. cerevisiae deletion strains, locus YOL012C, strain htz1 0.934 | S. cerevisiae deletion strains, locus YOL147C, strain pex11, hits give low values 0.99 | S. cerevisiae deletion strains, locus YOR001W, strain rrp6, hits give low values 0.998 | S. cerevisiae deletion strains, locus YOR061W, strain CKA2, hits give low values 1 | S. cerevisiae deletion strains, locus YOR069W, strain VPS5, hits give low values 0.986 | S. cerevisiae deletion strains, locus YOR070C, strain gyp1, hits give low values 0.993 | S. cerevisiae deletion strains, locus YOR080W, strain dia2, hits give low values 0.987 | S. cerevisiae deletion strains, locus YOR083W, strain WHI5, hits give low values 1 | S. cerevisiae deletion strains, locus YOR106W, strain vam3, hits give low values 1.01 | S. cerevisiae deletion strains, locus YOR136W, strain idh2, hits give low values 0.991 | S. cerevisiae deletion strains, locus YOR144C, strain elg1, hits give low values 1 | S. cerevisiae deletion strains, locus YOR184W, strain ser1, hits give low values 0.981 | S. cerevisiae deletion strains, locus YOR231W, strain MKK1, hits give low values 1.05 | S. cerevisiae deletion strains, locus YOR265W, strain rbl2, hits give low values 0.994 | S. cerevisiae deletion strains, locus YOR270C, strain vph1, hits give low values 0.987 | S. cerevisiae deletion strains, locus YOR290C, strain snf2, hits give low values 1.01 | S. cerevisiae deletion strains, locus YOR316C, strain cot1, hits give low values 0.992 | S. cerevisiae deletion strains, locus YPL051W, strain arl3, hits give low values 0.993 | S. cerevisiae deletion strains, locus YPL078C, strain atp4, hits give low values 0.993 | S. cerevisiae deletion strains, locus YPL106C, strain sse1, hits give low values 0.967 | S. cerevisiae deletion strains, locus YPL240C, strain hsp82, hits give low values 0.989 | S. cerevisiae deletion strains, locus YPL241C, strain CIN2, hits give low values 0.996 | S. cerevisiae deletion strains, locus YPL256C, strain CLN2, hits give low values 1.02 | S. cerevisiae deletion strains, locus YPR119W, strain clb2, hits give low values 0.994 | S. cerevisiae deletion strains, locus YPR141C, strain kar3, hits give low values 0.998 | S. cerevisiae deletion strains, locus YPR163C, strain tif3, hits give low values 0.992 | S. cerevisiae deletion strains, locus YPR167C, strain met16, hits give low values 0.989 | S. cerevisiae deletion strains, strain wtn01, hits give low values 0.979 | S. cerevisiae strains, strain wild type, hits give low values 0.995
